Laboratory results published in the supplement of paper PMC4100887.
Structures can show the parent of a compound that is named as a salt. ± gives the standard deviation of the averaged measurements.

What was measured:
IMR-90 = test: relative cell viability (ATPlite) vs untreated control (fraction); higher = less toxic; conditions: 1 µM; 72 h
K562 [1] = test: as above; conditions: 1 µM; 72 h
K562 [2] = test: relative cell viability (ATPlite) vs untreated control, with imatinib (fraction); higher = less toxic; conditions: 1 µM; 72 h; imatinib 0.125 µM

Compound	relative cell viability (IMR-90)	relative cell viability (K562 [1])	relative cell viability (K562 [2])
Nc1[nH]nc2nnc(-c3c(-c4ccccc4)nn4ccccc34)cc12	1.03 ± 0.046	0.915 ± 0.036	0.779 ± 0.048
O=C1Nc2ccc(Br)cc2/C1=C/c1cc2c([nH]1)CCCC2 [VEGF Receptor 2 Kinase Inhibitor II]	0.979 ± 0.059	0.864 ± 0.081	0.782 ± 0.054
O=c1c(O)c(-c2ccc(O)c(O)c2)oc2cc(O)c(O)c(O)c12 [Quercetagetin]	0.88 ± 0.16	0.799 ± 0.086	0.64 ± 0.025
CN1C(=O)C(c2c[nH]c3ccccc23)=C(c2c[nH]c3ccccc23)C1=O [Bisindolylmaleimide V]	0.936 ± 0.091	0.88 ± 0.053	0.77 ± 0.0092
CC(C)[C@H](CO)Nc1nc(Nc2cc(N)cc(Cl)c2)c2ncn(C(C)C)c2n1 [Aminopurvalanol A]	0.837 ± 0.084	0.916 ± 0.037	0.796 ± 0.025
COc1cc2ncnc(Nc3cccc(O)c3)c2cc1OC [WHI-P180, Hydrochloride]	0.912 ± 0.092	0.747 ± 0.073	0.366 ± 0.045
Cc1cc(C=C2C(=O)C=CC2=O)cc(C)c1O	0.928 ± 0.045	0.736 ± 0.16	0.595 ± 0.12
O=C1Cc2c([nH]c3ccc([N+](=O)[O-])cc23)-c2ccccc2N1 [Alsterpaullone]	0.946 ± 0.067	0.906 ± 0.074	0.812 ± 0.026
CCC(=O)Nc1ccc2ncnc(Nc3cccc(Br)c3)c2c1	0.982 ± 0.058	0.903 ± 0.031	0.743 ± 0.05
CCCCn1c2ccc(O)cc2c2c3c(c(-c4ccccc4Cl)cc21)C(=O)NC3=O [Wee1 Inhibitor II]	0.754 ± 0.44	0.876 ± 0.086	0.748 ± 0.1
Nc1ccc(-c2cccc3c(=O)cc(N4CCOCC4)oc23)cc1	0.822 ± 0.13	0.79 ± 0.094	0.627 ± 0.056
CCOC(=O)c1c(C)[nH]c(/C=C2\C(=O)Nc3ccccc32)c1C [VEGF Receptor 2 Kinase Inhibitor I]	0.961 ± 0.063	0.996 ± 0.047	0.845 ± 0.075
Nc1nc(Nc2ccc(S(N)(=O)=O)cc2)nn1C(=S)Nc1c(F)cccc1F [Cdk1/2 Inhibitor III]	1.11 ± 0.082	0.0545 ± 0.0021	0.0471 ± 0.0048
COc1ccc(CNC(=O)Nc2ncc([N+](=O)[O-])s2)cc1 [GSK-3b Inhibitor VIII]	0.978 ± 0.09	0.82 ± 0.048	0.713 ± 0.049
CC(=O)O/N=C1/C(c2c(O)[nH]c3cc(Br)ccc23)=Nc2ccccc21 [GSK-3 Inhibitor X]	0.903 ± 0.052	0.885 ± 0.08	0.76 ± 0.036
O=c1cc(N2CCNCC2)oc2c(-c3ccccc3)cccc12	0.987 ± 0.049	0.828 ± 0.11	0.76 ± 0.034
NC(N)=NCCNS(=O)(=O)c1cccc2cnccc12 [HA 1004, Dihydrochloride]	1.01 ± 0.1	0.851 ± 0.066	0.756 ± 0.015
N#CC(c1ccnc(NCCc2cccnc2)n1)c1nc2ccccc2s1 (centres undefined) [JNK Inhibitor V]	1.01 ± 0.077	0.851 ± 0.092	0.703 ± 0.056
CNc1cc2c(Nc3cccc(Br)c3)ncnc2cn1	1.04 ± 0.053	0.995 ± 0.043	0.807 ± 0.023
COc1cc2ncnc(Nc3ccc(Cl)cc3Cl)c2cc1OC [Ste11 MAPKKK Activation Inhibitor]	0.946 ± 0.13	0.802 ± 0.084	0.71 ± 0.076
NCCNc1ncc(C(N)=O)c(Nc2cccc(C(F)(F)F)c2)n1 [Syk Inhibitor II]	0.974 ± 0.079	0.949 ± 0.058	0.773 ± 0.048

Compound	relative cell viability (IMR-90)	relative cell viability (K562 [1])	relative cell viability (K562 [2])
Cc1ncc2ccccc2c1C#N [4-Cyano-3-methylisoquinoline]	0.955 ± 0.066	0.917 ± 0.06	0.828 ± 0.032
COc1ccc(CNc2nc(N(CCO)CCO)nc3c2ncn3C(C)C)cc1 [Cdk2 Inhibitor III]	0.927 ± 0.086	0.855 ± 0.061	0.772 ± 0.058
NS(=O)(=O)c1ccc(N=Nc2c(O)[nH]c3ccc(Br)cc23)cc1 [Cdk2 Inhibitor II]	1.22 ± 0.2	0.839 ± 0.084	0.825 ± 0.052
CC(C)n1cnc2c(NCc3ccccc3O)nc(NCCCO)nc21 [Cdk Inhibitor, p35]	1.04 ± 0.054	0.855 ± 0.056	0.779 ± 0.03
Cn1sc(=O)n(Cc2ccccc2)c1=O [GSK-3b Inhibitor I]	0.98 ± 0.13	0.793 ± 0.027	0.704 ± 0.031
COc1ccc(OC)c2c(=S)c3ccccc3[nH]c12	0.981 ± 0.051	0.927 ± 0.054	0.795 ± 0.041
c1ccc2c(-c3ccncc3)c[nH]c2c1 [Rho Kinase Inhibitor III, Rockout]	0.814 ± 0.19	0.833 ± 0.097	0.683 ± 0.029
CCOc1nc(NC(=O)Cc2cc(OC)ccc2OC)cc(N)c1C#N [JNK Inhibitor VIII]	0.992 ± 0.081	0.983 ± 0.035	0.769 ± 0.053
CS(=O)(=O)c1ccc(-c2nc(-c3ccc(F)cc3)c(-c3ccncc3)[nH]2)cc1	1.03 ± 0.08	0.831 ± 0.064	0.703 ± 0.043
O=C(Nc1ccc(Cl)cc1)c1ccccc1NCc1ccncc1 [VEGF Receptor Tyrosine Kinase Inhibitor II]	0.987 ± 0.064	0.852 ± 0.056	0.802 ± 0.036
Cc1ccc(NC2=CC(=O)c3sc(C)nc3C2=O)cc1 [Cdk4 Inhibitor III]	0.997 ± 0.032	0.782 ± 0.1	0.685 ± 0.14
CC(=O)c1ccc(N2CCOCC2)cc1O [DNA-PK Inhibitor III]	1.02 ± 0.093	0.878 ± 0.059	0.782 ± 0.027
CCN(CC)CCCCN1c2ccccc2Oc2ccc(Cl)cc21 [Akt Inhibitor X]	0.889 ± 0.093	0.848 ± 0.089	0.77 ± 0.061
CC[C@@H](CO)Nc1nc(NCc2ccc(-c3ccccn3)cc2)c2ncn(C(C)C)c2n1 [CR8, (S)-Isomer]	0.107 ± 0.035	0.0828 ± 0.015	0.0705 ± 0.018
O=C(Nc1ccncc1)Nc1c(Cl)cc(Cl)cc1Cl [Rho Kinase Inhibitor II]	1.08 ± 0.11	0.856 ± 0.056	0.743 ± 0.03
c1ccc(-c2cnc(Nc3ccc(OCCN4CCCC4)cc3)s2)cc1 [Flt-3 Inhibitor III]	0.924 ± 0.052	0.916 ± 0.065	0.797 ± 0.031
c1cc(-c2cnn3cc(-c4ccc(OCCN5CCCCC5)cc4)cnc23)ccn1 [AMPK Inhibitor, Compound C]	0.86 ± 0.092	0.883 ± 0.072	0.834 ± 0.051
CCCCc1c(-c2ccc(OC)cc2)[nH]c2nccnc12 [Aloisine, RP106]	0.897 ± 0.069	0.929 ± 0.046	0.819 ± 0.05
CCC(CO)Nc1nc(NCc2ccccc2)c2ncn(C(C)C)c2n1 [Roscovitine, (S)-Isomer]	1.04 ± 0.054	0.912 ± 0.081	0.729 ± 0.057
CO[C@H]1C[C@@H]2CC[C@@H](C)[C@@](O)(O2)C(=O)C(=O)N2CCCC[C@H]2C(=O)O[C@H]([C@H](C)C[C@@H]2CC[C@@H](O)[C@H](OC)C2)CC(=O)[C@H](C)/C=C(\C)[C@@H](O)[C@@H](OC)C(=O)[C@H](C)C[C@H](C)/C=C/C=C/C=C/1C [Rapamycin]	0.598 ± 0.075	0.585 ± 0.032	0.481 ± 0.036
CCCC(=O)Oc1ccc2[nH]c(C(=O)c3cc4ccccc4[nH]3)cc2c1 [PDGF Receptor Tyrosine Kinase Inhibitor II]	1.01 ± 0.064	0.812 ± 0.097	0.77 ± 0.025

Compound	relative cell viability (IMR-90)	relative cell viability (K562 [1])	relative cell viability (K562 [2])
O=C(Nc1cc(Cl)cc2c1[nH]c1cnccc12)c1cccnc1 [IKK Inhibitor X]	0.946 ± 0.061	0.896 ± 0.069	0.804 ± 0.023
Cc1cc2ncc(-c3ccccc3)nc2cc1C	0.969 ± 0.069	0.836 ± 0.094	0.719 ± 0.05
COc1ccc2c(c1)c1c3c(c4c5ccccc5n(C)c4c1n2CC(O)CN(C)C)C(=O)NC3=O (centres undefined) [Gö 7874, Hydrochloride]	0.87 ± 0.034	0.901 ± 0.025	0.775 ± 0.031
Nc1ncnc2c1c(I)cn2[C@@H]1O[C@H](CO)[C@@H](O)[C@H]1O [5-Iodotubercidin]	0.745 ± 0.14	0.715 ± 0.12	0.702 ± 0.065
O=C(O)C=Cc1cc(Br)c(Br)c(Br)c1Br [Casein Kinase II Inhibitor III, TBCA]	0.889 ± 0.14	0.988 ± 0.082	0.836 ± 0.044
CCCCc1c(-c2ccc(O)cc2)[nH]c2nccnc12 [Aloisine A, RP107]	0.913 ± 0.06	0.884 ± 0.048	0.77 ± 0.032
Nc1n[nH]c(N)c1N=Nc1ccc(O)cc1 [Cdk9 Inhibitor II]	0.93 ± 0.099	0.839 ± 0.073	0.765 ± 0.035
O=C(Nc1cc(C(F)(F)F)cc(C(F)(F)F)c1)c1cc(Cl)ccc1O [IKK-2 Inhibitor V]	0.878 ± 0.28	0.505 ± 0.03	0.477 ± 0.011
O=C1NC(=O)C(c2c[nH]c3ccccc23)=C1c1c[nH]c2ccccc12 [Bisindolylmaleimide IV]	0.826 ± 0.14	0.936 ± 0.053	0.851 ± 0.024
COc1cc2ncnc(Nc3ccc(NC(=O)c4ccccc4)cc3)c2cc1OC [Aurora Kinase Inhibitor II]	0.92 ± 0.071	0.909 ± 0.055	0.783 ± 0.027
Fc1ccc(-c2nc3n(c2-c2ccncc2)CCS3)cc1	0.999 ± 0.12	0.845 ± 0.071	0.737 ± 0.058
COc1cc2ncc(-c3ccccc3)nc2cc1OC	1.1 ± 0.066	0.888 ± 0.083	0.76 ± 0.045
COc1ccc(COc2ccc(Cc3cnc(N)nc3N)cc2OC)cc1 [cFMS Receptor Tyrosine Kinase Inhibitor]	1.05 ± 0.12	0.789 ± 0.061	0.699 ± 0.007
CCCCCCOC(=O)[C@]1(O)C[C@@H]2O[C@@]1(C)n1c3ccccc3c3c4c(c5c6ccccc6n2c5c31)C(=O)NC4	1.05 ± 0.14	0.825 ± 0.056	0.764 ± 0.02
Cc1nc2cc3nc(-c4cccs4)cnc3cc2n1C	0.894 ± 0.058	0.343 ± 0.04	0.288 ± 0.015
COc1ccc(Cl)cc1NC(=O)Nc1cc(C)nc2ccccc12 [IGF-1R Inhibitor II]	1.04 ± 0.08	0.933 ± 0.014	0.798 ± 0.018
COc1cc2ncnc(N3CCN(C(=O)Nc4ccc(Oc5ccccc5)cc4)CC3)c2cc1OC [PDGF Receptor Tyrosine Kinase Inhibitor III]	1.01 ± 0.086	0.736 ± 0.03	0.649 ± 0.029
C[S+]([O-])c1ccc(-c2nc(-c3ccc(F)cc3)c(-c3ccncc3)[nH]2)cc1 (centres undefined)	0.994 ± 0.062	0.921 ± 0.054	0.751 ± 0.048
O=C(c1ccccc1)c1ccc(N2CCOCC2)cc1O [DNA-PK Inhibitor V]	1.01 ± 0.094	0.878 ± 0.066	0.756 ± 0.03
O=c1c2ccccc2[nH]c(=S)n1CCN1CCC(=C(c2ccc(F)cc2)c2ccc(F)cc2)CC1 [Diacylglycerol Kinase Inhibitor II]	0.995 ± 0.097	0.867 ± 0.094	0.768 ± 0.07
CN(C)CCCn1cc(C2=C(c3c[nH]c4ccccc34)C(=O)NC2=O)c2ccccc21 [Bisindolylmaleimide I]	0.895 ± 0.12	0.169 ± 0.052	0.137 ± 0.042
